Reference: PubChem BioAssay AID1159580 (chemical genetic matrix, 2015)
Where “and” joins values, the source holds several entries; their conditions need not be identical. Equal values may be shown once. The whole screen tested about 5,500 compounds, of which about 2,000 (36%) were called active. Inconclusive results (about 18%) are left out. Cut-off read from the data, not from the text of the source: active = normalized growth mostly below about 0.91 (no sharp cut-off); inconclusive = no clear call, values can overlap the other calls; inactive = mostly above about 0.92. This is one part of the list.

Assay: chemical genetic growth profiling, strain panel (AID 1159580);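 note: tested at 20 µM; growth read once vehicle control cultures reached saturation at 30 °C; 1 = growth at the plate median or of vehicle wells; lower values mean less growth of the strain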
Settings: growth OD

Measured: normalized growth

Cc1cc(C(C)(C)C)cc(C)c1CC1=NCCN1
inactive: S. cerevisiae deletion strains, locus YJR075W, strain HOC1, stronger effect = lower value 1.02 | S. cerevisiae deletion strains, locus YKL009W, strain mrt4, stronger effect = lower value 1.03 | S. cerevisiae deletion strains, locus YKL068W, stronger effect = lower value 1 | S. cerevisiae deletion strains, locus YKL085W, strain MDH1 (second series), stronger effect = lower value 1.02 | S. cerevisiae deletion strains, locus YKL085W, strain MDH1, stronger effect = lower value 1.02 | S. cerevisiae deletion strains, locus YKL160W, strain elf1, stronger effect = lower value 1.01 | S. cerevisiae deletion strains, locus YKL190W, strain CNB1, stronger effect = lower value 1.02 | S. cerevisiae deletion strains, locus YKR001C, strain vps1, stronger effect = lower value 0.99 | S. cerevisiae deletion strains, locus YKR026C, strain gcn3, stronger effect = lower value 1.01 | S. cerevisiae deletion strains, locus YKR091W, strain srl3, stronger effect = lower value 0.996 | S. cerevisiae deletion strains, locus YLL001W, strain dnm1, stronger effect = lower value 1.03 | S. cerevisiae deletion strains, locus YLL026W, stronger effect = lower value 0.995 | S. cerevisiae deletion strains, locus YLL041C, strain sdh2, stronger effect = lower value 1 | S. cerevisiae deletion strains, locus YLR027C, strain aat2, stronger effect = lower value 1.01 | S. cerevisiae deletion strains, locus YLR039C, strain RIC1, stronger effect = lower value 0.992 | S. cerevisiae deletion strains, locus YLR058C, strain SHM2, stronger effect = lower value 1.02 | S. cerevisiae deletion strains, locus YLR102C, strain apc9, stronger effect = lower value 0.996 | S. cerevisiae deletion strains, locus YLR113W, strain HOG1, stronger effect = lower value 0.997 | S. cerevisiae deletion strains, locus YLR221C, strain rsa3, stronger effect = lower value 0.969 | S. cerevisiae deletion strains, locus YLR258W, strain gsy2, stronger effect = lower value 1 | S. cerevisiae deletion strains, locus YLR262C, strain YPT6 (second series), stronger effect = lower value 1.03 | S. cerevisiae deletion strains, locus YLR262C, strain YPT6, stronger effect = lower value 1.06 | S. cerevisiae deletion strains, locus YLR268W, strain sec22, stronger effect = lower value 0.983 | S. cerevisiae deletion strains, locus YLR320W, strain mms22, stronger effect = lower value 0.99 | S. cerevisiae deletion strains, locus YLR330W, strain CHS5, stronger effect = lower value 1.01 | S. cerevisiae deletion strains, locus YLR342W, strain FKS1 (second series), stronger effect = lower value 0.99 | S. cerevisiae deletion strains, locus YLR342W, strain FKS1, stronger effect = lower value 1 | S. cerevisiae deletion strains, locus YLR357W, strain rsc2, stronger effect = lower value 1 | S. cerevisiae deletion strains, locus YLR370C, strain arc18, stronger effect = lower value 1.01 | S. cerevisiae deletion strains, locus YLR371W, strain rom2, stronger effect = lower value 1 | S. cerevisiae deletion strains, locus YLR384C, strain iki3, stronger effect = lower value 1 | S. cerevisiae deletion strains, locus YLR418C, strain cdc73, stronger effect = lower value 0.995 | S. cerevisiae deletion strains, locus YML016C, strain PPZ1, stronger effect = lower value 1.01 | S. cerevisiae deletion strains, locus YML032C, strain rad52, stronger effect = lower value 0.994 | S. cerevisiae deletion strains, locus YML120C, strain ndi1, stronger effect = lower value 1.01 | S. cerevisiae deletion strains, locus YML124C, strain tub3, stronger effect = lower value 0.996 | S. cerevisiae deletion strains, locus YMR058W, strain fet3, stronger effect = lower value 1.01 | S. cerevisiae deletion strains, locus YMR078C, strain ctf18, stronger effect = lower value 0.991 | S. cerevisiae deletion strains, locus YMR125W, strain sto1, stronger effect = lower value 0.981 | S. cerevisiae deletion strains, locus YMR129W, stronger effect = lower value 1 | S. cerevisiae deletion strains, locus YMR205C, strain PFK2, stronger effect = lower value 1.02 | S. cerevisiae deletion strains, locus YMR223W, strain ubp8, stronger effect = lower value 1 | S. cerevisiae deletion strains, locus YMR231W, strain pep5, stronger effect = lower value 1 | S. cerevisiae deletion strains, locus YMR263W, strain SAP30, stronger effect = lower value 1.02 | S. cerevisiae deletion strains, locus YMR307W, strain GAS1, stronger effect = lower value 1.02 and 0.994 | S. cerevisiae deletion strains, locus YNL067W, strain RPL9B, stronger effect = lower value 1.02 | S. cerevisiae deletion strains, locus YNL071W, strain lat1, stronger effect = lower value 0.998 | S. cerevisiae deletion strains, locus YNL128W, strain TEP1, stronger effect = lower value 1.03 and 0.994 | S. cerevisiae deletion strains, locus YNL153C, strain GIM3, stronger effect = lower value 1 and 0.97 | S. cerevisiae deletion strains, locus YNL175C, strain NOP13, stronger effect = lower value 1.02 | S. cerevisiae deletion strains, locus YNL183C, strain NPR1, stronger effect = lower value 0.96 | S. cerevisiae deletion strains, locus YNL197C, strain WHI3, stronger effect = lower value 1.01 | S. cerevisiae deletion strains, locus YNL209W, strain ssb2, stronger effect = lower value 0.998 | S. cerevisiae deletion strains, locus YNL224C, strain SQS1, stronger effect = lower value 0.987 | S. cerevisiae deletion strains, locus YNL233W, strain BNI4, stronger effect = lower value 1.02 | S. cerevisiae deletion strains, locus YNL248C, strain rpa49, stronger effect = lower value 0.948 | S. cerevisiae deletion strains, locus YNL250W, strain rad50, stronger effect = lower value 1.01 | S. cerevisiae deletion strains, locus YNL271C, strain bni1, stronger effect = lower value 0.986 | S. cerevisiae deletion strains, locus YNL298W, strain CLA4, stronger effect = lower value 0.992 | S. cerevisiae deletion strains, locus YNL307C, strain MCK1, stronger effect = lower value 1.01 | S. cerevisiae deletion strains, locus YNL322C, strain KRE1 (second series), stronger effect = lower value 1.01 | S. cerevisiae deletion strains, locus YNL322C, strain KRE1, stronger effect = lower value 1.02 | S. cerevisiae deletion strains, locus YNR049C, strain mso1, stronger effect = lower value 0.998 | S. cerevisiae deletion strains, locus YNR052C, strain pop2, stronger effect = lower value 0.997 | S. cerevisiae deletion strains, locus YOL006C, strain TOP1, stronger effect = lower value 0.984 | S. cerevisiae deletion strains, locus YOL012C, strain htz1 1.06 | S. cerevisiae deletion strains, locus YOL147C, strain pex11, stronger effect = lower value 0.998 | S. cerevisiae deletion strains, locus YOR001W, strain rrp6, stronger effect = lower value 1.02 | S. cerevisiae deletion strains, locus YOR061W, strain CKA2, stronger effect = lower value 1.01 | S. cerevisiae deletion strains, locus YOR069W, strain VPS5, stronger effect = lower value 1.02 | S. cerevisiae deletion strains, locus YOR070C, strain gyp1, stronger effect = lower value 0.992 | S. cerevisiae deletion strains, locus YOR080W, strain dia2, stronger effect = lower value 1.01 | S. cerevisiae deletion strains, locus YOR083W, strain WHI5 (second series), stronger effect = lower value 0.992 | S. cerevisiae deletion strains, locus YOR083W, strain WHI5, stronger effect = lower value 0.99 | S. cerevisiae deletion strains, locus YOR106W, strain vam3, stronger effect = lower value 1.03 | S. cerevisiae deletion strains, locus YOR136W, strain idh2, stronger effect = lower value 0.997 | S. cerevisiae deletion strains, locus YOR144C, strain elg1, stronger effect = lower value 1 | S. cerevisiae deletion strains, locus YOR184W, strain ser1, stronger effect = lower value 1 | S. cerevisiae deletion strains, locus YOR231W, strain MKK1, stronger effect = lower value 1 | S. cerevisiae deletion strains, locus YOR265W, strain rbl2, stronger effect = lower value 1 | S. cerevisiae deletion strains, locus YOR270C, strain vph1, stronger effect = lower value 1 | S. cerevisiae deletion strains, locus YOR290C, strain snf2, stronger effect = lower value 0.975 | S. cerevisiae deletion strains, locus YOR316C, strain cot1, stronger effect = lower value 0.997 | S. cerevisiae deletion strains, locus YPL051W, strain arl3, stronger effect = lower value 1.01 | S. cerevisiae deletion strains, locus YPL055C, strain LGE1, stronger effect = lower value 1.04 | S. cerevisiae deletion strains, locus YPL078C, strain atp4, stronger effect = lower value 1.03 | S. cerevisiae deletion strains, locus YPL106C, strain sse1, stronger effect = lower value 0.996 | S. cerevisiae deletion strains, locus YPL240C, strain hsp82, stronger effect = lower value 0.991 | S. cerevisiae deletion strains, locus YPL241C, strain CIN2, stronger effect = lower value 1.01 and 1 | S. cerevisiae deletion strains, locus YPL256C, strain CLN2, stronger effect = lower value 0.949 | S. cerevisiae deletion strains, locus YPR119W, strain clb2, stronger effect = lower value 0.995 | S. cerevisiae deletion strains, locus YPR141C, strain kar3, stronger effect = lower value 1.01 | S. cerevisiae deletion strains, locus YPR163C, strain tif3, stronger effect = lower value 1 | S. cerevisiae deletion strains, locus YPR167C, strain met16, stronger effect = lower value 0.997 | S. cerevisiae deletion strains, strain wtn01, stronger effect = lower value 0.994 | S. cerevisiae strains, strain wild type, stronger effect = lower value 1.01
